Results published in the supplement of paper PMC5641865, “A screen for kinase inhibitors identifies antimicrobial imidazopyridine aminofurazans as specific inhibitors of the Listeria monocytogenes PASTA kinase PrkA” (The Journal of Biological Chemistry, 2017).
± gives the standard deviation of the averaged measurements.

Test system: Listeria monocytogenes 10403S
Assay: growth inhibition relative to ceftriaxone-alone control; higher = stronger potentiation of ceftriaxone growth inhibition
Conditions: 10 µM; ceftriaxone 1 ug/ml; 12 h
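Also: End-point A600 read in BHI broth at 37 °C with 2% DMSO, inhibition computed as (1 − OD with compound plus ceftriaxone ÷ OD with ceftriaxone only) × 100.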

| SMILES | growth inhibition [%] |
| --- | --- |
| Fc1ccc(-c2ncn(CCCN3CCOCC3)c2-c2ccncc2)cc1 | 1.14 ± 3.2 |
| FC(F)(F)c1cccc(Nc2nccc(-c3cnn4nc(-c5ccccc5)ccc34)n2)c1 | -7.85 ± 2.6 |
| C[C@@H]1CN(CC(=O)Nc2ccc3c(c2)Cc2cccc(-c4cc(=O)cc(N5CCOCC5)o4)c2S3)C[C@H](C)O1 | 27.5 ± 4.1 |
| c1ccc(Oc2ccc(Nc3ncc(-c4ccccc4)o3)cc2)cc1 | -0.487 ± 1.7 |
| COc1cc2nccc(Oc3ccc(NC(=O)NC4CC4)c(Cl)c3)c2cc1C(N)=O [E7080 (Lenvatinib)] | 5.83 ± 14 |
| COc1cc(N2CCN(C(C)C)CC2)ccc1Nc1nc(Nc2cccc3ncccc23)c2cc[nH]c2n1 | -2.19 ± 2.3 |
| Oc1cc(O)cc(/C=C/c2ccc(O)c(O)c2)c1 [Piceatannol] | 29.4 ± 16 |
| CCC[C@H](NC(=O)/C(C#N)=C/c1cccc(Br)n1)c1ccccc1 | 99.32 ± 0.54 |
| O=C(O[C@H]1CN[C@H](C#Cc2cc3ncnc(Nc4ccc(OCc5cccc(F)c5)c(Cl)c4)c3s2)C1)N1CCOCC1 | 14.3 ± 11 |
| CCc1ccc(Oc2nccc(-c3c(-c4ccc(F)cc4)ncn3C3CCNCC3)n2)cc1 | 1.75 ± 23 |
| COc1cc2ncnc(Nc3cccc(Br)c3)c2cc1OC | 36.1 ± 16 |
| COc1cc2ncn(-c3cc(OCc4ccccc4Cl)c(C(N)=O)s3)c2cc1OC | -6.56 ± 0.46 |
| CCCS(=O)(=O)Nc1ccc(F)c(C(=O)c2c[nH]c3ncc(Cl)cc23)c1F | 24.2 ± 22 |
| CCS(=O)(=O)Nc1ccc2c(c1)/C(=C(/Nc1ccc(CN3CCCCC3)cc1)c1ccccc1)C(=O)N2 [Hesperadin] | 19.3 ± 11 |
| CCS(=O)(=O)c1ccc(OC)c(Nc2nccc(N(C)c3ccc4c(C)n[nH]c4c3)n2)c1 | 0.981 ± 2.5 |
| C[C@@H](Oc1cc(-n2cnc3ccc(CN4CCN(C)CC4)cc32)sc1C(N)=O)c1ccccc1C(F)(F)F | 88.5 ± 8.4 |
| CCS(=O)(=O)c1ccc(OC)c(Nc2ncc(-c3ccccc3Cl)o2)c1 | -2.57 ± 15 |
| COc1ccc2c(OCc3nnc4ccc(-c5ccccc5)nn34)ccnc2c1 | 11.6 ± 13 |
| CC(C)(C)c1cc(/C=C(\C#N)C(N)=S)cc(C(C)(C)C)c1O [Tyrphostin AG 879 (AG 879)] | 72.8 ± 30 |

| SMILES | growth inhibition [%] |
| --- | --- |
| Cc1nn(C)c2cc(N(C)c3ccnc(Nc4cccc(S(N)(=O)=O)c4)n3)ccc12 | 10.1 ± 1.2 |
| CCn1c(-c2nonc2N)nc2c(C#CC(C)(C)O)ncc(OC[C@H]3CCCNC3)c21 | 98.398 ± 0.078 |
| OCCCNc1nccc(-c2c(-c3ccc(F)cc3)nn3cc(C(F)(F)F)ccc23)n1 | 15.6 ± 7.1 |
| CS(=O)(=O)CCNCc1ccc(-c2ccc3ncnc(Nc4ccc(OCc5ccccc5)c(Br)c4)c3c2)o1 | -2.35 ± 3.3 |
| CC1(C)CNc2cc(NC(=O)c3cccnc3NCc3ccncc3)ccc21 [Motesanib Diphosphate (AMG-706)] | 22.2 ± 22 |
| Cc1nnc(-c2cccc(-c3ccc(C(=O)NCC4CC4)cc3)c2)o1 | 3.5 ± 10 |
| CNC(=O)c1cccc(C#Cc2cncnc2Nc2ccc(OCc3cccc(F)c3)c(Cl)c2)c1 | -0.177 ± 4.2 |
| CNC(=O)c1cccc(-c2ccc3c(N4CCOC[C@@H]4C)nc(N4CCOC[C@@H]4C)nc3n2)c1 | 1.51 ± 0.18 |
| CO[C@H]1C[C@@H]2CC[C@@H](C)[C@@](O)(O2)C(=O)C(=O)N2CCCC[C@H]2C(=O)O[C@H]([C@H](C)C[C@@H]2CC[C@@H](OC(=O)C(C)(CO)CO)[C@H](OC)C2)CC(=O)[C@H](C)/C=C(\C)[C@@H](O)[C@@H](OC)C(=O)[C@H](C)C[C@H](C)/C=C/C=C/C=C/1C [Temsirolimus (Torisel)] | 19.8 ± 59 |
| CC[C@H](Nc1ncnc2[nH]cnc12)c1nc2cccc(F)c2c(=O)n1-c1ccccc1 | 21.7 ± 23 |
| Cc1cccc(-c2n[nH]cc2-c2ccc3ncccc3n2)n1 | -9.12 ± 7.3 |
| Cc1cc(O)cc(C)c1/C=C/c1cncc(C(=O)N(C)C)c1 | -3.75 ± 3.3 |
| CCCCCCCCCCCCc1ccc(S(=O)(=O)Nc2nncs2)cc1 | 93.5 ± 11 |
| NC(=O)Nc1sc(-c2ccc(F)cc2)cc1C(N)=O | 40.9 ± 15 |
| Cc1cc(Nc2cc(CN3CCOCC3)c3nc(C)c(Cc4ccc(Cl)cc4F)n3n2)n[nH]1 | 12 ± 6.8 |
| COc1ccc2c(Oc3ccc(NC(=O)c4c(C)n(CC(C)(C)O)n(-c5ccccc5)c4=O)nc3)ccnc2c1 | 28.9 ± 13 |
| NC(=O)Cc1ccccc1Oc1nccc(-c2c(-c3ccc(F)cc3)ncn2C2CCNCC2)n1 | -2.82 ± 0.75 |
| COc1cc2c(Oc3ccc(NC(=O)C4(C(=O)Nc5ccc(F)cc5)CC4)cc3F)ccnc2cc1OCCCN1CCOCC1 | 80.2 ± 4.3 |
| COc1ccc2ncnc(Nc3ccc(OCc4ccccc4)cc3)c2c1 | 1.99 ± 13 |
